Experiment [1] is described as follows: compounds altering circadian rhythm period length – cell-based, LOPAC library, luminescence reporter (AID 2774).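 Further: values are relative to mean of DMSO wells on each plate.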 The note with it: circadian reporter cells, at 7 µM, actives lie on both sides.
The test system of experiment [2] is Hepatitis C virus NS3 helicase. As to the kind of experiment: blockers of NS3h binding to ssDNA – biochemical, fluorescence polarization, LOPAC1280 library, primary screen (AID 687035; in the data active means inhibition above about 37%). The note with it: Purified HCV NS3 helicase, Cy5-dT15 ssDNA binding fluorescence polarization; stronger effect = higher value; concentration not given here.
A short description of experiment [3]: compounds altering Cy5-DNA-NS3h complex signal – biochemical, LOPAC1280, artefact control for HCV NS3 helicase inhibitor project (AID 687037). The note with it: Cy5-DNA-NS3h complex fluorescence interference counterscreen.
Experiment [4] has as its target NAD(+) hydrolase SARM1 (Homo sapiens) (UniProt Q6SZW1). As to the kind of experiment: blocking NAD cleavage by SARM1 SAM-TIR – cell lysate, NAD-Glo luminescence (AID 1508614;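 active means compound whose remaining NAD level is above about 45 nM, limit read from the data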). The note with it: SAM-TIR HEK293T lysate NADase, at 1 µM, stronger effect = higher value.
A short description of experiment [5]: growth inhibition, single agent or in combination, cell-based, chromothripsis tumors, cisplatin or BGB combos (AID 1671449; in the data active means inhibition above about 80%;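 further: cells exposed for 96 hours; 0% = vehicle DMSO and 100% = killing by high DMSO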). The note with it: LFS_MB_P medulloblastoma cells.
Experiment [6] in a line: growth inhibition, single agent and combos, cell-based, chromothripsis tumors, cisplatin or BGB combos (AID 1671450; in the data active means inhibition above about 80%;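 further: cells exposed to compound for four days; 0% = vehicle DMSO and 100% = cell killing by high DMSO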). The note with it: HDN33 neuroblastoma cells, stronger effect = higher value.
The nature of experiment [7]: growth inhibition, single agents and combos, ICB984, cell-based, cisplatin or BGB combos, synergistic combos for chromothripsis tumors (AID 1671451).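 Further: cells exposed for 96 hours before readout; 0% = vehicle DMSO and 100% = killing by high DMSO.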 The note with it: ICB984 medulloblastoma cells, drug combinations, stronger effect = higher value.
Experiment [8] is described as follows: growth inhibition, single agents and combos, LFS_MB_1R, cell-based, cisplatin or BGB combos, synergistic combos for chromothripsis tumors (AID 1671452; in the data active means inhibition above about 80%;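 further: cells exposed for 96 hours before readout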). The note with it: LFS_MB_1R medulloblastoma cells, stronger effect = higher value.
Experiment [9] can be described thus: growth inhibition, single agents and combos, HTB85, cell-based, BGB or cisplatin IC20 combos, synergistic combos for chromothripsis tumors (AID 1671453; in the data active means inhibition above about 80%;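 further: cells exposed for 96 hours before readout; 0% = vehicle DMSO and 100% = high DMSO killing control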). The note with it: HTB85 osteosarcoma cells, drug combinations, stronger effect = higher value.
Experiment [10] is described as follows: growth inhibition, single agents and combos, CRL2098, cell-based, BGB or cisplatin IC20 combos, synergistic combos for chromothripsis tumors (AID 1671454; in the data active means inhibition above about 80%;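 further: cells exposed for 96 h before readout; 0% = vehicle DMSO and 100% = killing by high DMSO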). The note with it: CRL2098 osteosarcoma cells, drug combinations, stronger effect = higher value.
Experiment [11] in a line: growth inhibition, single agents and combos, HD-MB03, cell-based, BGB or cisplatin IC20 combos, synergistic combos for chromothripsis tumors (AID 1671455; in the data active means inhibition above about 83%;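 further: 0% = vehicle DMSO and 100% = high DMSO as cytotoxic control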). The note with it: HD-MB03 medulloblastoma cells, stronger effect = higher value.
A short description of experiment [12]: growth inhibition, single agents and combos, UWB1.289, cell-based, BGB or cisplatin combos, synergistic combos for chromothripsis tumors (AID 1671456; in the data active means inhibition above about 80%;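 further: cells exposed to compound for four days; 0% = vehicle DMSO and 100% = killing by high DMSO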). The note with it: UWB1.289 ovarian carcinoma cells, stronger effect = higher value.
Experiment [13] can be described thus: growth inhibition, MDA-MB-436, cell-based, BGB or cisplatin combos, synergistic combos for chromothripsis tumors (AID 1671458).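 Further: cells exposed for 96 hours; 0% = vehicle DMSO and 100% = killing by high DMSO.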 The note with it: MDA-MB-436 breast carcinoma growth inhibition, drug combinations, stronger effect = higher value.
Experiment [14] is described as follows: BT084 cell growth, single and combined drugs, ICGC_MB145, cisplatin and BGB IC40 combos (AID 1671461; in the data active means inhibition above about 80%;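 further: cells exposed to drugs for 96 hours; 0% = vehicle DMSO and 100% = high DMSO full killing control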). The note with it: BT084 medulloblastoma cells, drug combinations, stronger effect = higher value.
A short description of experiment [15]: RCMB18 cell growth, single agent and combined, cisplatin and BGB IC40 combos (AID 1671462; in the data active means inhibition above about 80%;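 further: cells exposed to compound for four days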). The note with it: RCMB18 medulloblastoma cells, stronger effect = higher value.
Experiment [16] can be described thus: CRL1545 cell growth, single agent and combined, cisplatin and BGB IC20 combos (AID 1671464; in the data active means inhibition above about 80%;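 further: cells exposed to compound for 96 hours before readout; 0% = vehicle DMSO and 100% = high DMSO killing control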). The note with it: CRL1545 osteosarcoma cells, stronger effect = higher value.
The nature of experiment [17]: compounds altering HSF1 focus formation in cells – imaging, Selleck Cancer Library (AID 1347162; in the data active means plate-normalised HSF1 focus index below about 0.46). The note with it: human cells, HSF1 nuclear foci imaging, at 10 µM; SSMD: measured here: HSF1 foci SSMD mean; cell count: measured here: cell number; plate-normalised HSF1 focus index: stronger effect = lower value.
The mark [18] stands for this setting: measured here: combination with BGB IC40, at 0.05 µM.
The mark [19] stands for this setting: measured here: with BGB IC20 combination, at 0.5 µM.
The mark [20] stands for this setting: measured here: with cisplatin IC20 combination, at 0.5 µM.
Where [21] appears, read: measured here: combination with cisplatin, at 0.5 µM.

The source made the active and inactive calls. Unless noted, how the calls were made is not given here.

Chain of NAD(+) hydrolase SARM1 (Homo sapiens) (Q6SZW1 whole entry, looked up): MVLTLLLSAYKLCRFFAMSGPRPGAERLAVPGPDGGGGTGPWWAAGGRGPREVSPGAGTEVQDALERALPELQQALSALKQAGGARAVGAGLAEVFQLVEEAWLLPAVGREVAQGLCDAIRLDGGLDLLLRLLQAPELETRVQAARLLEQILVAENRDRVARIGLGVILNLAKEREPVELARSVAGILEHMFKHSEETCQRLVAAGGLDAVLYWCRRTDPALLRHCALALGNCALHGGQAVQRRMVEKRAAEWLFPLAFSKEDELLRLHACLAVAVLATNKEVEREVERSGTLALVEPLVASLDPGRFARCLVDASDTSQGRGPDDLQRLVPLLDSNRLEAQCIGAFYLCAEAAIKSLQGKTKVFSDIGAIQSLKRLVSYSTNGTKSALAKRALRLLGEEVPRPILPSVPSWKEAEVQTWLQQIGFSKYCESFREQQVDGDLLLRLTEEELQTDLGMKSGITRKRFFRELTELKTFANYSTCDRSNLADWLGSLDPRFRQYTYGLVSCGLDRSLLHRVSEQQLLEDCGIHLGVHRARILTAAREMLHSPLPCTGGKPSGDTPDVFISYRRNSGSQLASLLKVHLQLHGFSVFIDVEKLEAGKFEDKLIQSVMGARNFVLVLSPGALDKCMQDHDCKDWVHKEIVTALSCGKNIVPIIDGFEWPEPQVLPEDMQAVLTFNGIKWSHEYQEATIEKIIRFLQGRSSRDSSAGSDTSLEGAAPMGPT

`Nc1cc(=O)[nH]c(N)n1`: the period change in experiment [1] is -0.06 h (inactive). Moreover, the inhibition in experiment [2] is 1% (inactive). Moreover, in [3], the fluorescence ratio (interference) was 1.1 (inactive).

Take `NC(=O)c1cn(Cc2c(F)cccc2F)nn1`: the inhibition in experiment [2] was -5% (inactive). Besides, in [3], the fluorescence ratio (interference) is 1 (inactive).

With `OCCN1CCN(CCCN2c3ccccc3C=Cc3ccccc32)CC1`, the inhibition in experiment [2] was -5% (inactive). Further, the fluorescence ratio (interference) in experiment [3] is 1 (inactive).

With `CCN1CCc2nc(N)oc2CC1`, the period change in [1] is 0.015 h (inactive). Moreover, the inhibition in experiment [2] was -3% (inactive). Moreover, the fluorescence ratio (interference) in [3] is 1 (inactive).

As for `OCCN1CCN(CC/C=C2/c3ccccc3Sc3ccc(C(F)(F)F)cc32)CC1`, the period change in experiment [1] was -0.1 h (inactive). The inhibition in [2] is -1% (inactive). For the same compound, the fluorescence ratio (interference) in [3] is 1 (inactive).

Turning to `C(=C\c1ccccc1)/CN1CCN(C(c2ccccc2)c2ccccc2)CC1`, the period change in experiment [1] is 0.12 h (inactive). The inhibition in experiment [2] was 1% (inactive). The fluorescence ratio (interference) in experiment [3] is 1 (inactive). Besides, the remaining NAD in experiment [4] was 10 nM (inactive).

With `CC(=O)[C@@]1(O)CC[C@H]2[C@@H]3CCC4=CC(=O)CC[C@]4(C)[C@H]3CC[C@@]21C`, in experiment [1], the period change is 0.035 h (inactive). For the same compound, in experiment [2], the inhibition is 0% (inactive). Further, the fluorescence ratio (interference) in experiment [3] is 1 (inactive).

On to `O=c1[nH]c(=O)n([C@H]2C[C@H](O)[C@@H](CO)O2)cc1Br`, for which the period change in experiment [1] is -0.205 h (inactive). Besides, the inhibition in experiment [2] was -1% (inactive); in experiment [5] (at 0.5 µM, stronger effect = higher value) it was 27% (inactive); in experiment [5] (measured here: combination with BGB IC20, at 0.005 µM), -4.77%; in experiment [5] (measured here: combination with BGB IC40, at 0.005 µM), -39.7%; in experiment [5] (setting [18]), -12.1%; in [5] (measured here: combination with cisplatin, at 0.5 µM, stronger effect = higher value) it was 74.8%. Also, the inhibition was -36% in experiment [5] (measured here: combination with cisplatin, at 5 µM, stronger effect = higher value); 11.2% in experiment [6] (BGB combo, at 5 µM); 21.5% (inactive) in experiment [6] (at 0.5 µM); 2.65% in experiment [6] (cisplatin combo, at 5 µM); 31.8% in experiment [6] (setting [19]); 4.43% in experiment [6] (setting [20]). Besides, the inhibition in experiment [6] (single agent, at 5 µM) is 17%; in [7] (BGB IC20 combo, at 0.005 µM), -12.2%; in experiment [7] (BGB IC40 combo, at 0.005 µM) it was -50%; in [7] (BGB IC40 combo, at 0.05 µM) it was -16.9%; in experiment [7] (at 0.5 µM), -24.2% (inactive); in [7] (cisplatin combo, at 0.05 µM), -21.6%. In addition, the inhibition is -35.3% in [7] (cisplatin combo, at 0.5 µM); -5.29% in experiment [7] (cisplatin combo, at 5 µM); -6.23% in experiment [7] (measured here: 5 uM single agent, at 5 µM); -8.78% (inactive) in experiment [8] (at 0.5 µM); -9.5% in experiment [8] (setting [18]); -3.13% in experiment [8] (setting [21]). Moreover, the inhibition in experiment [8] (measured here: combination with cisplatin, at 5 µM) is 18.2%; in experiment [9] (at 0.5 µM), -5% (inactive); in experiment [9] (measured here: with BGB IC20, at 0.5 µM) it was -14.3%; in [9] (measured here: with BGB IC20, at 5 µM), -8.79%; in [9] (measured here: with cisplatin IC20, at 0.5 µM), -8.95%; in experiment [9] (measured here: with cisplatin IC20, at 5 µM) it was 4.02%. The inhibition is 9.21% in [9] (single agent, at 5 µM); -34.2% (inactive) in experiment [10] (at 0.5 µM); -5.25% in experiment [10] (measured here: combination with BGB at IC20, at 0.5 µM); -22.4% in experiment [10] (measured here: combination with cisplatin at IC20, at 0.5 µM); 14.2% (inactive) in experiment [11] (at 0.5 µM); 14.5% in experiment [11] (measured here: combo with BGB at IC20, at 0.5 µM). Further, the inhibition in experiment [11] (measured here: combo with cisplatin at IC20, at 0.5 µM) was 32.3%; in [12] (at 0.5 µM) it was 3.4% (inactive); in experiment [12] (measured here: inhibition with BGB combination, at 0.05 µM), -18.3%; in experiment [12] (measured here: inhibition with cisplatin combination, at 0.05 µM), -5.15%; in [13] (at 0.5 µM) it was -4.92% (inactive); in experiment [13] (measured here: BGB combination, at 0.5 µM), -11.6%. Further, the inhibition in experiment [13] (measured here: BGB combination, at 5 µM) was -22.5%; in experiment [13] (measured here: cisplatin combination, at 0.5 µM), -2.86%; in experiment [13] (measured here: cisplatin combination, at 5 µM), -6.5%; in [14] (at 0.5 µM), -8.02% (inactive); in [14] (cisplatin combination, at 0.5 µM), 3.56%; in experiment [14] (cisplatin combination, at 5 µM), -1.86%. In addition, the inhibition is -20.2% in experiment [14] (measured here: BGB IC40 combination 0.05 uM, at 0.05 µM); -7.12% in experiment [14] (single agent, at 5 µM); -10.5% (inactive) in experiment [15] (at 0.5 µM); 28.1% in experiment [15] (cisplatin combo, at 5 µM); -19.3% in [15] (measured here: BGB IC40 combination, at 0.05 µM); 32.5% in experiment [15] (setting [21]). The inhibition in experiment [15] (single agent, at 5 µM) is -34.1%; in [16] (at 0.5 µM), 8.96% (inactive); in experiment [16] (setting [19]), 3.57%; in experiment [16] (setting [20]) it was 11.6%; in experiment [16] (single agent, at 0.05 µM) it was -0.752%; in experiment [16] (single agent, at 5 µM), 41.5%. The fluorescence ratio (interference) in [3] was 1 (inactive).

Consider `CCNC(=O)N1CCN(CCCC(c2ccc(F)cc2)c2ccc(F)cc2)CC1`, for which, in experiment [1], the period change is -0.05 h (inactive). The inhibition in experiment [2] is -1% (inactive). Further, the fluorescence ratio (interference) in [3] is 1 (inactive).

Consider `COc1ccc(CCN(C)CCCC(C#N)(c2cc(OC)c(OC)c(OC)c2)C(C)C)cc1OC` (configuration not stated), for which the period change in experiment [1] was -0.105 h (inactive). Further, the inhibition in experiment [2] was -1% (inactive). In addition, the fluorescence ratio (interference) in experiment [3] was 1 (inactive).

For the compound `CCN(CC)CCCN(c1ccccc1)C1Cc2ccccc2C1`, the inhibition in experiment [2] is -1% (inactive). For the same compound, the fluorescence ratio (interference) in experiment [3] was 1 (inactive).

With `C[N+](C)(C)CCOC(=O)CCC(=O)OCC[N+](C)(C)C`, the period change in experiment [1] is 0.025 h (inactive). Besides, the inhibition in experiment [2] is 2% (inactive). For the same compound, the fluorescence ratio (interference) in experiment [3] is 1 (inactive).

Turning to `CC1=C(CC(=O)O)c2cc(F)ccc2/C1=C\c1ccc(S(C)(=O)=O)cc1`, in experiment [1], the period change was 0.07 h (inactive). The inhibition in [2] is -4% (inactive). For the same compound, the fluorescence ratio (interference) in [3] is 1 (inactive).

In the case of `C[C@]12CCC(=O)C=C1CC[C@@H]1[C@@H]2CC[C@@]2(C)[C@H]1CC[C@]2(O)C(=O)CO`, the period change in experiment [1] was -0.335 h (inactive). Besides, the inhibition in experiment [2] was 0% (inactive). Moreover, the fluorescence ratio (interference) in [3] is 1 (inactive).

In the case of `COC(=O)[C@@H](N)Cc1ccc(O)c(O)c1`, in [1], the period change was 0.105 h (inactive). Moreover, the inhibition in [2] is -2% (inactive). In addition, in experiment [3], the fluorescence ratio (interference) was 1 (inactive).

On to `Nc1cccc2c1CN(C1CCC(=O)NC1=O)C2=O` (configuration not stated), for which, in [17], the SSMD was found to be 2.07, the cell count amounted to 6670 and the plate-normalised HSF1 focus index was 1.11 (inactive).

With `CC(=O)N(CC(O)CO)c1c(I)c(C(=O)NCC(O)CO)c(I)c(C(=O)NCC(O)CO)c1I` (configuration not stated), in experiment [4], the remaining NAD was 10 nM (inactive).

Take `O=c1[nH]c2ccccc2n1CCCN1CCN(C(c2ccccc2)c2ccccc2)CC1`: the period change in [1] is 0.15 h (inactive).
